# About 7,900 targets were measured; listed, in parts, are those with a hit and a random draw of the rest. About 0.6% of all pairs of compound and target were hits. Unmarked numbers belong to inactive results.
# Key:
# Assay in all cases: log2 fold change, soluble protein after heating vs DMSO (PISA); higher = thermal stabilisation; K562 cells, 10 uM, 30 min; active = over 0.2 and 3.5 SD of the protein, either way, in both replicates (recomputed)
# bafetinib = compound: Cc1ccc(NC(=O)c2ccc(CN3CC[C@H](N(C)C)C3)c(C(F)(F)F)c2)cc1Nc1nccc(-c2cncnc2)n1 [bafetinib]
# How it was run: (§1)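 Quantification of soluble protein used TMTpro 16plex LC-MS/MS, with channel sums equalised. Samples were the supernatant after 21,000xg for 90 min of pooled aliquots from K562 cells (2×10^6 cells/mL) treated with 10 μM compound for 30 min, heated for 3 min over 48°C-58°C, and extracted in PBS with 0.5% NP-40 at 4°C. Values, from duplicates, describe thermal stability against control samples on a log2 fold-change scale.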
# [1] = compound: Cc1cccc(CC(=O)N2CCc3c2ccc(-c2cn(C)c4ncnc(N)c24)c3F)n1
# How it was run: as §1
# nilotinib = compound: Cc1cn(-c2cc(NC(=O)c3ccc(C)c(Nc4nccc(-c5cccnc5)n4)c3)cc(C(F)(F)F)c2)cn1 [nilotinib]
# How it was run: as §1
# [2] = compound: Cc1nc(Nc2n[nH]c3c2CN(C(=O)N[C@H](CN(C)C)c2ccccc2)C3(C)C)c2sccc2n1
# How it was run: as §1
# dasatinib = compound: Cc1nc(Nc2ncc(C(=O)Nc3c(C)cccc3Cl)s2)cc(N2CCN(CCO)CC2)n1 [dasatinib]
# How it was run: as §1
# [3] = compound: Cc1ncc(-c2ccnc(Nc3ccc(S(C)(=O)=O)cc3)n2)n1C(C)C
# How it was run: as §1
# [4] = compound: Cn1cc(-c2ccc3c(c2)CCN3C(=O)Cc2cccc(C(F)(F)F)c2)c2c(N)ncnc21
# How it was run: as §1
# [5] = compound: Cn1cc(-c2ccc3nnc(C(F)(F)c4ccc5ncccc5c4)n3n2)cn1
# How it was run: as §1
# tipifarnib = compound: Cn1cncc1[C@@](N)(c1ccc(Cl)cc1)c1ccc2c(c1)c(-c1cccc(Cl)c1)cc(=O)n2C [tipifarnib]
# How it was run: as §1
# mubritinib = compound: FC(F)(F)c1ccc(/C=C/c2nc(COc3ccc(CCCCn4ccnn4)cc3)co2)cc1 [mubritinib]
# How it was run: as §1
# Sequence of UniProt Q13733 (Q13733 whole entry, looked up): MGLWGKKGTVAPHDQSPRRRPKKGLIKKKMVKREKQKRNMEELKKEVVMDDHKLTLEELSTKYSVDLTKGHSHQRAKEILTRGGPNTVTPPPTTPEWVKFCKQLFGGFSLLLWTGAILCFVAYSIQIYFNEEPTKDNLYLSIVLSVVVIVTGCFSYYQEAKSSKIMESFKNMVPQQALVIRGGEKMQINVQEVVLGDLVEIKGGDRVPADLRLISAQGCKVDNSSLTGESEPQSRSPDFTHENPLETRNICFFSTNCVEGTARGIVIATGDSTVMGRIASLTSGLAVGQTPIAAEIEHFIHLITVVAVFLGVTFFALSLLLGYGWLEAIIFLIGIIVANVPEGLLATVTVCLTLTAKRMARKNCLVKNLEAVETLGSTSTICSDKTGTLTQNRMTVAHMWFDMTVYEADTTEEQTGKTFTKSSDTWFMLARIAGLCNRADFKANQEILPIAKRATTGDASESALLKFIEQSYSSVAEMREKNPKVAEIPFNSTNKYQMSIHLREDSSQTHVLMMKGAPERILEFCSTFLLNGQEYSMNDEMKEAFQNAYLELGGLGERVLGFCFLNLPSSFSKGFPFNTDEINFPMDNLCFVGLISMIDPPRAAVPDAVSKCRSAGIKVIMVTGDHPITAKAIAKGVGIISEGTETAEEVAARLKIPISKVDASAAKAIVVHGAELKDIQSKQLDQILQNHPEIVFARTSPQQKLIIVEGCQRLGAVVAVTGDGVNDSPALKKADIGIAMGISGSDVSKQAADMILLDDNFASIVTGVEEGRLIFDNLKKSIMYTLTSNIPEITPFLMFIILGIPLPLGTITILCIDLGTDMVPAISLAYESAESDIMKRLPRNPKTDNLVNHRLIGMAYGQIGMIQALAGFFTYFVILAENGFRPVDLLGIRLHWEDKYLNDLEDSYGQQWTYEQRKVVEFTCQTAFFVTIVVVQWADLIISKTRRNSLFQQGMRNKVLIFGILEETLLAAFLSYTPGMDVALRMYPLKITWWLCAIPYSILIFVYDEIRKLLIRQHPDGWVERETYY
# Sequence of UniProt Q9BRQ8 (Q9BRQ8 whole entry, looked up): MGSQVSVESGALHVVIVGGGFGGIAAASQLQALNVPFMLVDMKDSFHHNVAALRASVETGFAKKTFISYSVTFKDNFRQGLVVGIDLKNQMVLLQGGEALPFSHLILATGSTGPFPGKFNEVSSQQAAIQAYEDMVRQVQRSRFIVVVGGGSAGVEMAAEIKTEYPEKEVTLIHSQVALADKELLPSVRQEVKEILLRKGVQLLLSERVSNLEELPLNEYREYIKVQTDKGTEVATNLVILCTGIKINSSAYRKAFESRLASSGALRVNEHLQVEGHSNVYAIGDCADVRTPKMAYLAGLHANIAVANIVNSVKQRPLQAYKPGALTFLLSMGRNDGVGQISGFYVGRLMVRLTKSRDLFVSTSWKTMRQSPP
# Sequence of UniProt P52895 (P52895 whole entry, looked up): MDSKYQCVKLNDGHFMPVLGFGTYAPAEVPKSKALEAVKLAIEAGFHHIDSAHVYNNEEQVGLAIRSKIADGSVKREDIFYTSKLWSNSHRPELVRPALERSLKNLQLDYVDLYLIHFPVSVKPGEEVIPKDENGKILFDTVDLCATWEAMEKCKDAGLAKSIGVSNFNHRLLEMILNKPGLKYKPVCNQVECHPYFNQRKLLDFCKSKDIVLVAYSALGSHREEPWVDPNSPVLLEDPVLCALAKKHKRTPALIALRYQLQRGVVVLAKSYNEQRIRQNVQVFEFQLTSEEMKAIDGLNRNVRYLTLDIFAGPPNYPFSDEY
# Sequence of UniProt Q9NWB6 (Q9NWB6 whole entry, looked up): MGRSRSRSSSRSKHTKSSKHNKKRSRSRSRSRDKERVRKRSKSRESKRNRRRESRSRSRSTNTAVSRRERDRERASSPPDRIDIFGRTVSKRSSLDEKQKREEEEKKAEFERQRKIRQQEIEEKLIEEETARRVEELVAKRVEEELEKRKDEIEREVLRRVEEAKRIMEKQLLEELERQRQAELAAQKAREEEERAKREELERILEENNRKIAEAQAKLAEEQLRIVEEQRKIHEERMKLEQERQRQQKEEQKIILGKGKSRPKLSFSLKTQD
# Sequence of UniProt Q9Y6E2 (Q9Y6E2 whole entry, looked up): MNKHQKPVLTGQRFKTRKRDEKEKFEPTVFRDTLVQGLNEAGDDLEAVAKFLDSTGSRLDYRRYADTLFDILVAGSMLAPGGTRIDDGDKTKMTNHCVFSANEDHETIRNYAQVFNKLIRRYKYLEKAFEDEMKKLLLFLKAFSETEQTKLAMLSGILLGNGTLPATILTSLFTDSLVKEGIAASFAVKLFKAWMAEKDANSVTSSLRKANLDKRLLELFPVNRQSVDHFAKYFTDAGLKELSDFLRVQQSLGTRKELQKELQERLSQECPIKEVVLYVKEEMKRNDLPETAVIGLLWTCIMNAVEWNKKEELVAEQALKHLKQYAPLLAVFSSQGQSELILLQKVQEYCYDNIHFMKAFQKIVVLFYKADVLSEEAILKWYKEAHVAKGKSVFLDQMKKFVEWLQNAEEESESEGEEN
# Sequence of UniProt P42025 (P42025 whole entry, looked up): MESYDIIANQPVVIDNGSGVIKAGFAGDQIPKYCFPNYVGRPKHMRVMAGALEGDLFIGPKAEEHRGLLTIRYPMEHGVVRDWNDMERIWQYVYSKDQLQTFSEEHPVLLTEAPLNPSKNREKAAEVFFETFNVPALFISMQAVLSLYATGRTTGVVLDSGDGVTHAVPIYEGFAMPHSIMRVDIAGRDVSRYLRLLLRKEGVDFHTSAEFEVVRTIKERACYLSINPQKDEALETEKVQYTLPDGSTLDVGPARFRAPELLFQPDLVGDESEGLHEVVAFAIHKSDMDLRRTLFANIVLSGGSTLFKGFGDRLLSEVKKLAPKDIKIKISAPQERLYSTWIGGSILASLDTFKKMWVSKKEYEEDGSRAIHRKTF
# Sequence of UniProt P55196 (P55196 whole entry, looked up): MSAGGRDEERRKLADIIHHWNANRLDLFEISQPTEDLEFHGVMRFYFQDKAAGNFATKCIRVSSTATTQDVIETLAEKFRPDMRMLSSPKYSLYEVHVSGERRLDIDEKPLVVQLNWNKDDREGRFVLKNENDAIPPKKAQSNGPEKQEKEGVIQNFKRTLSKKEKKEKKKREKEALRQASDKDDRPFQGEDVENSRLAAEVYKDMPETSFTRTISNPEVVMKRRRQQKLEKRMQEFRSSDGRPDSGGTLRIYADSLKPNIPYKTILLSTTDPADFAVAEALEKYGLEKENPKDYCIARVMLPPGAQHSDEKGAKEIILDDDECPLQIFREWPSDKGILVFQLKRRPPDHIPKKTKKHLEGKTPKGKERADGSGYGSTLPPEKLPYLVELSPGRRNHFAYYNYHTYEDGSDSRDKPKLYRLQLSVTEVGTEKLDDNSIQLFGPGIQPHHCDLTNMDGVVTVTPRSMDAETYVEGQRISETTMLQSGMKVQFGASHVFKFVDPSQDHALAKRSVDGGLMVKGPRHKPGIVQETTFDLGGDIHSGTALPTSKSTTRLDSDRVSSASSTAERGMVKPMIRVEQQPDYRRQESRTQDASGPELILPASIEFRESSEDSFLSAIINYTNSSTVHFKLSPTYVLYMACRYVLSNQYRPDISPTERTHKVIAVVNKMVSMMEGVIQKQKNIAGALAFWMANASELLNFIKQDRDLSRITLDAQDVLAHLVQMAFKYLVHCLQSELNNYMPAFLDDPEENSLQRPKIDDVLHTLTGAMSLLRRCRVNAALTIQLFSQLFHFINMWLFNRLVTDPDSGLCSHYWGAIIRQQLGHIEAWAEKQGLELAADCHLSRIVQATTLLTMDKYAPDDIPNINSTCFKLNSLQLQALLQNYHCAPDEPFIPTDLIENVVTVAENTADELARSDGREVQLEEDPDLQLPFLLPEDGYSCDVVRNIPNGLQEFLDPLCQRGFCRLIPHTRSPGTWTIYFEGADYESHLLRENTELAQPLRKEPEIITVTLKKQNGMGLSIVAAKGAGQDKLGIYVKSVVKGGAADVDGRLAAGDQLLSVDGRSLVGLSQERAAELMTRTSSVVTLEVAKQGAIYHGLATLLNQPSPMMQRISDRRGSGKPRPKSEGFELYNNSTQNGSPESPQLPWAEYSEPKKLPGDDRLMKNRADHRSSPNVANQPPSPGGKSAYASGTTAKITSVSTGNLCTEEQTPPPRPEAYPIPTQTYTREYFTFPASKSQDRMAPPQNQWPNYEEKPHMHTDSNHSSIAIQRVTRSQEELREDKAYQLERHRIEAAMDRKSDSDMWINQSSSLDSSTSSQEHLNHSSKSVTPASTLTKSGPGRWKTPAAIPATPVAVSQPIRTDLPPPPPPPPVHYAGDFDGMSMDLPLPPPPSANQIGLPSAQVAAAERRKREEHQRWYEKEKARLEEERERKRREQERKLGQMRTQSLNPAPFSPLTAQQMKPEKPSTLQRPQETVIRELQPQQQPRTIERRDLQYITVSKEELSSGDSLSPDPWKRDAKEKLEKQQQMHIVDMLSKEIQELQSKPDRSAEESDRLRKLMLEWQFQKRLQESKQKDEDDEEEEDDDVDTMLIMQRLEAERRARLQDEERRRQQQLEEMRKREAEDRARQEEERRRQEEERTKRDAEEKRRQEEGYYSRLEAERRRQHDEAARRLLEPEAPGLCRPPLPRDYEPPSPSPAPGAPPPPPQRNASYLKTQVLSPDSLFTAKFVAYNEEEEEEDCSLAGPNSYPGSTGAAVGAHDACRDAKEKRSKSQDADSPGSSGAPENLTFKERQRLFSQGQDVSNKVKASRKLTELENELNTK
# Sequence of UniProt Q8N6S5 (Q8N6S5 whole entry, looked up): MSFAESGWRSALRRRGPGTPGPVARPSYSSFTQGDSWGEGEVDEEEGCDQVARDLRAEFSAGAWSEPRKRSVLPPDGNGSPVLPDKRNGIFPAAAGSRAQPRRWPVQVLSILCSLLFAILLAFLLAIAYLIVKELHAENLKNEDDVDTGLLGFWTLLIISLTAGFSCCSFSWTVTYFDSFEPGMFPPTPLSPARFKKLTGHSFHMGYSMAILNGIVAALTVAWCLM
# Sequence of UniProt P56211 (P56211 whole entry, looked up): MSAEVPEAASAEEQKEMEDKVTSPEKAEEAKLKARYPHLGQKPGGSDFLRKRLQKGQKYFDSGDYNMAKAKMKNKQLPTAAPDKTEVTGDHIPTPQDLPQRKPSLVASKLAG
Target,log2 fold change (bafetinib),log2 fold change [1],log2 fold change (nilotinib),log2 fold change [2],log2 fold change (dasatinib),log2 fold change [3],log2 fold change [4],log2 fold change [5],log2 fold change (tipifarnib),log2 fold change (mubritinib)
AIFM2 (UniProt Q9BRQ8),0.008,-0.129,0.067,0.023,0.046,-0.043,0.081,0.032,0.199,0.025
ATG9A (UniProt Q7Z3C6),-0.048,-0.013,-0.04,-0.108,-0.046,-0.014,0.06,-0.022,0.168,0.042
ALG14 (UniProt Q96F25),-0.092,0.461 (active),0.061,0.026,0.003,-0.033,0.014,0.126,-0.214,0.003
ATP6V1H (UniProt Q9UI12),-0.057,0.037,-0.015,-0.016,-0.029,0.049,0.025,-0.013,-0.01,0.098
AKT1 (UniProt P31749),0.041,0.004,0.033,-0.275,-0.416,-0.158,0.048,0,-0.136,0.033
BCCIP (UniProt Q9P287),0.048,0,-0.019,-0.022,-0.161,0.03,-0.009,-0.006,0.006,0.001
BZW2 (UniProt Q9Y6E2),-0.021,0.073,-0.057,-0.04,-0.132,-0.019,0.034,-0.004,-0.158,0.095
ARL6IP6 (UniProt Q8N6S5),-0.096,0.024,-0.027,0.019,0.098,0.036,0.012,-0.186,-0.054,0.04
ACSL1 (UniProt P33121),-0.178,-0.004,-0.003,-0.07,-0.076,-0.013,0.027,0.024,-0.015,-0.009
ARGLU1 (UniProt Q9NWB6),0.165,-0.058,0.184,-1.13 (active),0.146,-0.027,-0.046,-0.031,0.043,-0.057
AUP1 (UniProt Q9Y679),-0.023,0.11,-0.102,-0.055,-0.097,0.018,0.01,-0.03,-0.106,0.033
AFDN isoform 5 (UniProt P55196),-0.012,0.035,-0.06,-0.135,-0.16,-0.06,0.044,-0.008,-0.045,0.054
AAR2 (UniProt Q9Y312),-0.019,-0.062,0.058,0.009,-0.006,0.019,-0.079,-0.034,0.004,-0.036
AMFR (UniProt Q9UKV5),-0.095,0.099,-0.051,-0.016,-0.094,0.049,0.029,-0.06,0.05,-0.018
AKR1C2 (UniProt P52895),0.103,-0.111,0.029,-0.057,-0.012,0.028,-0.07,0.223,0.271,-0.06
ATP6V0A2 (UniProt Q9Y487),-0.041,0.007,0.035,0.006,-0.006,-0.077,-0.019,0.027,0.008,-0.019
ATP23 (UniProt Q9Y6H3),-0.1,-0.015,-0.092,0.067,0.041,-0.011,-0.097,0.023,0.081,0.033
ACACB (UniProt O00763),0.145,-0.021,-0.109,-0.251,-0.03,-0.026,-0.09,-0.059,-0.14,-0.147
B4GALNT1 (UniProt Q00973),0.141,-0.042,0.083,0.012,0.076,-0.125,-0.128,0.036,0.025,0.015
ATP1A4 (UniProt Q13733),0.038,0.036,0.058,-0.041,0.076,0.033,0.028,-0.041,-0.039,0.001
ABHD16A (UniProt O95870),0.132,-0.056,0.177,0.055,0.029,-0.058,0.087,-0.075,-0.01,0.071
BZW1 isoform 3 (UniProt Q7L1Q6),0.002,0.167,-0.124,-0.138,-0.283,0.03,0.017,0.011,-0.364,0.089
ACSL3 (UniProt O95573),-0.066,0.042,-0.086,-0.048,-0.06,0.011,0.029,0.075,-0.042,0
ARHGAP1 (UniProt Q07960),0.001,0.016,-0.019,-0.056,-0.101,0.007,-0.025,-0.008,-0.069,0.01
ACTR1B (UniProt P42025),-0.062,-0.221,0.034,-0.011,0.034,0.083,-0.011,0.003,0.077,-0.001
AHCYL1 (UniProt O43865),-0.009,-0.135,0.006,0.029,0.005,0.116,0.041,0.041,-0.014,-0.055
ATP5IF1 (UniProt Q9UII2),-0.039,-0.101,-0.038,0.005,0.055,-0.042,-0.002,0.094,0.059,0.033
ARPP19 (UniProt P56211),-0.057,0.005,0.02,-0.041,0.045,-0.004,0.033,-0.022,-0.055,0.002
ABCC5 (UniProt O15440),-0.027,0.068,-0.21,-0.219 (active),-0.035,-0.015,0.017,0.053,-0.009,0.124
ALG5 (UniProt Q9Y673),0.021,0.067,0.009,-0.123,-0.045,-0.121,0.088,0.059,-0.079,-0.055

# From the supplement of paper PMC10849652
